Bioassay records from PubChem.
PLK1 PBD block = PLK1 (human) polo-box domain binding inhibition; P53350; Plk1 PBD binding of FITC phosphopeptide, fluorescence polarization; Potency, µM, usual class: inhibitors; 360,000 compounds, 2.8% hits; note: series mostly up to about 57 µM; nearly all actives have a fitted effect of over 65% in size
VDR inhibitor = vitamin D3 receptor (human) inhibition | P11473 | VDR-SRC2-3 peptide fluorescence polarization, 2 h | Potency, µM, actives largely listed as inhibitors | 400,000 compounds, 0.93% hits
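Measured by FP: displacement of SRC2-3 coactivator peptide from VDR by library compounds, following a two-hour ambient incubation.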
BAZ2B inh = inhibitors of human BAZ2B bromodomain | Q9UIF8 | AlphaScreen BAZ2B-H3K14Ac peptide displacement | Potency, µM (doses to about 114 µM), usual class: inhibitors | 360,000 compounds, 4.4% hits; note: nearly all actives have a fitted effect of over 60% in size
Target sequence (Q9UIF8 whole entry, looked up): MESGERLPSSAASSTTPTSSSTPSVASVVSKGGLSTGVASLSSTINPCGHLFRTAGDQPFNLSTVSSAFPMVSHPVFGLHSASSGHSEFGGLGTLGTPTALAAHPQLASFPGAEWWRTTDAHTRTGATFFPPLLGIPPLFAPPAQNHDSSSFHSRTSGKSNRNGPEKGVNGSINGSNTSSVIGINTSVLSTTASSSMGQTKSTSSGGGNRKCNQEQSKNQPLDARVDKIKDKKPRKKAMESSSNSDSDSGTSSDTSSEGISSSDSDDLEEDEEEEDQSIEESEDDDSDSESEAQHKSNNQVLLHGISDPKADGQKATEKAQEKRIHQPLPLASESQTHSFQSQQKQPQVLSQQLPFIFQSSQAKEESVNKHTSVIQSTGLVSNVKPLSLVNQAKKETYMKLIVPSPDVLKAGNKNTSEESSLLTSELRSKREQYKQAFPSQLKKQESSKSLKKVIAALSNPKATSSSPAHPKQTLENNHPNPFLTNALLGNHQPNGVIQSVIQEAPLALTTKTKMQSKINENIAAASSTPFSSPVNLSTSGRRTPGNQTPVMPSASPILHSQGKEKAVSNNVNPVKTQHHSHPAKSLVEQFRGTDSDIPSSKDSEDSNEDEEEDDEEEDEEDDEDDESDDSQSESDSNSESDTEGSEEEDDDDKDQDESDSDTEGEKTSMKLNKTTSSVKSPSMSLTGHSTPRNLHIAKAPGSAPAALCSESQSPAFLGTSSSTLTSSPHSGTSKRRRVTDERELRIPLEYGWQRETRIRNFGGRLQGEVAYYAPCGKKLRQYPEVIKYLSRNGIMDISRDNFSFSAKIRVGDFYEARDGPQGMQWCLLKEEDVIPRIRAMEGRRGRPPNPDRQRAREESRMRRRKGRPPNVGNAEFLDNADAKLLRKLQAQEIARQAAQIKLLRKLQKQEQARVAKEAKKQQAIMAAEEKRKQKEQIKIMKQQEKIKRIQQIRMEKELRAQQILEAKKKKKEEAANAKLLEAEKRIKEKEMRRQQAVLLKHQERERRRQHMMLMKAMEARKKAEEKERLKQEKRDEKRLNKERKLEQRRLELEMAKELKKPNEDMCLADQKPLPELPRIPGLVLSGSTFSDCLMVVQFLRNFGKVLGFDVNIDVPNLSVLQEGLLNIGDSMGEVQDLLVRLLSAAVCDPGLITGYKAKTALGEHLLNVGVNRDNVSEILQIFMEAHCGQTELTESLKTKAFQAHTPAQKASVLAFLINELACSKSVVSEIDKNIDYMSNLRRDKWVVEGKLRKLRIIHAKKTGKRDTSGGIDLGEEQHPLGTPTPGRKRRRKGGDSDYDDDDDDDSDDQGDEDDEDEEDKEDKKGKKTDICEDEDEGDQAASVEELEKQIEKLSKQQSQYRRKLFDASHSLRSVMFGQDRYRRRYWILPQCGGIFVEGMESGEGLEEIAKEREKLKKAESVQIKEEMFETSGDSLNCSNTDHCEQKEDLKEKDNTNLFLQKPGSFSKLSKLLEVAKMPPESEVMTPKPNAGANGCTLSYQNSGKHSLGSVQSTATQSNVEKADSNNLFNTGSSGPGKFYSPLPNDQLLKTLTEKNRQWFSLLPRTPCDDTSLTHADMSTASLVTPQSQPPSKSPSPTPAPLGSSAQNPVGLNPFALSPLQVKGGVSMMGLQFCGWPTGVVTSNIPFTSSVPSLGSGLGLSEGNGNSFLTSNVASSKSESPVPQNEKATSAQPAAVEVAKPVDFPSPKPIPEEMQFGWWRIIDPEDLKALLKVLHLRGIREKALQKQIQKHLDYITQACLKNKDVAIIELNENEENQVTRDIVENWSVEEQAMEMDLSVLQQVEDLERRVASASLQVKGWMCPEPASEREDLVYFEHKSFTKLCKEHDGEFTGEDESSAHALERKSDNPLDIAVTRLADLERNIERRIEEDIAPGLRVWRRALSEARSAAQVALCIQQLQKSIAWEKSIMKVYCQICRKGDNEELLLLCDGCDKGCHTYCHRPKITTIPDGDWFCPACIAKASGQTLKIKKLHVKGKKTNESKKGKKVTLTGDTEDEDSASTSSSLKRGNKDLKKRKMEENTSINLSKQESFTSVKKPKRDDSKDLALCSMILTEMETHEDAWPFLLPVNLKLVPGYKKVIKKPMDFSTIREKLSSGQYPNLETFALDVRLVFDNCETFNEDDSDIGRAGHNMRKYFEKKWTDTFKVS
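Inhibition is scored as reduced AlphaScreen emission. The BAZ2B/b-H3(5-23)K14Ac complex (50 nM each) in PBS pH 7.4, 0.01% Tween-20 meets compound (up to 110 uM) for 30 min at RT before bead addition.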
G9a block = blocks human histone lysine methyltransferase G9a. Potency, µM (top dose mostly 102 µM), usual class: inhibitors. 350,000 compounds, 8.8% hits. G9a H3K9 monomethylation, AlphaScreen, 2 h; note: nearly all actives have a fitted effect of over 75% in size
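G9a (20 nM) was preincubated 15 min with compound, then reacted 2 h at room temperature with 500 nM biotin-H3K9 peptide and 20 µM SAM. Monomethyl-H3K9 detected by AlphaScreen using anti-H3K9me1 antibody.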
HP1b chromo inh = blocks HP1-beta chromodomain binding to methylated histone tails; P83916; AlphaScreen HP1-beta / biotin-H3K9me3 peptide binding; Potency, µM (top dose mostly 114 µM), actives largely listed as inhibitors; 390,000 compounds, 0.56% hits; AID 540317; note: nearly all actives have a fitted effect of over 70% in size
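Compound inhibition of the preformed complex between 50 nM HP1-beta and 50 nM biotinylated H3K9me3 peptide was read by AlphaScreen. Buffer was PBS pH 7.4 with 0.01% Tween-20. Incubations ran 30 min at room temperature, with 10 ug/mL donor/acceptor beads.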
JMJD2A Tudor inh = JMJD2A Tudor domain (human) inhibition; Potency, µM (doses to about 114 µM), usual class: inhibitors; AlphaScreen JMJD2A-Tudor / H3K4me3 peptide binding; 390,000 compounds, 4.4% hits; O75164; AID 504339; note: nearly all actives have a fitted effect of over 50% in size
Of the large screens only hits and unclear results are named; the others gave an inactive call. In the library only some 11% were active in any assay of this set; here they are far more common. Calls come from the whole dose curve; as a rule, active = well fitted curve in the direction sought with a large enough effect; inconclusive = small, poorly fitted or top-dose-only effect, or another doubt; inactive = no such curve, though single readings can be large; an effect the other way counts as inactive or inconclusive.

Cc1nc2c(cnn2-c2ccccc2Cl)c(=O)n1-c1ccc(N2CCC(C)CC2)cc1	BAZ2B inh inconclusive, G9a block 50µM, JMJD2A Tudor inh inconclusive
CC1CC2=C(NC(=S)NC2c2ccc(F)cc2)/C(=C/c2ccc(F)cc2)C1 (stereo unspecified)	PLK1 PBD block inconclusive, VDR inhibitor inconclusive, BAZ2B inh inconclusive, G9a block 25µM
CC(C)c1ccc(-c2csc(NC(=O)c3cccs3)c2C(=O)O)cc1	PLK1 PBD block 34µM
Nc1ccc2nc(SCC(=O)c3ccccc3)sc2c1	BAZ2B inh inconclusive, G9a block 45µM
COc1ccc(Oc2ncc3nc(-c4cc(F)cc(F)c4)c(=O)n(C[C@H]4CCCO4)c3n2)cc1	none (no result: PLK1 PBD block, BAZ2B inh, HP1b chromo inh, JMJD2A Tudor inh)
Cc1ccc(S(=O)(=O)NCc2ccccc2)cc1C(=O)NCC(C)(C)N1CCOCC1	none
COc1ccc(S(=O)(=O)Nc2cccc3c2O[C@H](CN(C)C(=O)NC2CCCCC2)[C@@H](C)CN([C@H](C)CO)C3=O)cc1	VDR inhibitor inconclusive (no result: BAZ2B inh, G9a block)
C#CCOCCOCCOCCNc1nc(N2CCN(C(=O)[C@H](Cc3ccc(O)cc3)n3cc([C@@H](N)C(C)CC)nn3)CC2)nc(N2CCN(C(=O)[C@H](CCCCN)n3cc([C@@H](N)CC(C)C)nn3)CC2)n1 (stereo partly specified)	BAZ2B inh 79.4µM (no result: PLK1 PBD block, VDR inhibitor, HP1b chromo inh, JMJD2A Tudor inh)
CCN(CC)c1ccc(NC(=O)c2c(C)nn(-c3ccc(F)cc3)c2-n2cccc2)c(C)c1	BAZ2B inh 35µM, G9a block 3.2µM, JMJD2A Tudor inh 32µM (no result: PLK1 PBD block)
Cc1c(NC(=O)c2ccc(C(C)(C)C)cc2)cccc1[N+](=O)[O-]	none
COc1ccc(N2CCN(CC(=O)Nc3ccccc3C(=O)NC(C)c3ccccc3)CC2)cc1 (stereo unspecified)	none (no result: VDR inhibitor, BAZ2B inh, G9a block, HP1b chromo inh, JMJD2A Tudor inh)
O=C(Nc1ccc2c(c1)OCO2)c1ccc(N2CCCC2)c([N+](=O)[O-])c1	BAZ2B inh 35µM, G9a block 10µM, HP1b chromo inh inconclusive, JMJD2A Tudor inh inconclusive
O=C(Sc1n[nH]c(=O)[nH]c1=O)c1ccccc1	PLK1 PBD block 5.32µM, VDR inhibitor inconclusive, HP1b chromo inh inconclusive, JMJD2A Tudor inh 7.08µM (no result: BAZ2B inh, G9a block)
CCN1C=C(Cc2ccccc2C)C2=C(C1)C(c1ccccc1C)C(C#N)=C(N)O2 (stereo unspecified)	BAZ2B inh 44.7µM, G9a block 14.1µM, HP1b chromo inh inconclusive, JMJD2A Tudor inh 56.2µM
COc1ccccc1CC(=O)Nc1ccc2c(C)cc(=O)oc2c1	G9a block 71µM
CNC(=S)N/N=C(\C)c1cccc([N+](=O)[O-])c1	BAZ2B inh 50.1µM, G9a block inconclusive
CCOc1ccccc1/C=N/NC(=O)c1cccc(S(=O)(=O)N(CC)CC)c1	none
Brc1cccc(OCCN2CCOCC2)c1	BAZ2B inh 50.1µM, G9a block 8.91µM, HP1b chromo inh inconclusive, JMJD2A Tudor inh 5.62µM
Cc1cccc(-c2sc(Nc3ccccc3)n[n+]2-c2ccc(F)cc2)c1	G9a block 35µM
O=C(N/N=C\c1ccccn1)c1ccccc1O	JMJD2A Tudor inh inconclusive
COc1ccc(-c2noc(CCC(=O)N3CCN(c4ccc(Cl)cc4)CC3)n2)cc1	none (no result: BAZ2B inh, G9a block)
COc1ccc(C(N)=S)c(OC)c1	PLK1 PBD block inconclusive, G9a block 8.9µM
CC(=O)Nc1ccc(C(=O)Nc2ccc3c(c2)N(C2CCCC2)C(=O)c2ccccc2S3)cc1	G9a block inconclusive, JMJD2A Tudor inh inconclusive (no result: PLK1 PBD block)
COc1ccccc1N1CCN(C(=O)CN2C(=O)COc3ccc(S(=O)(=O)N4CCC(C)CC4)cc32)CC1	none (no result: PLK1 PBD block)
C/C(=N\NC(N)=S)C1=CCC2C3CC[C@H]4CC(O)CC[C@]4(C)C3CC[C@]12C (stereo partly specified)	PLK1 PBD block 17µM, VDR inhibitor inconclusive, G9a block 8.9µM, HP1b chromo inh inconclusive
COC(=O)c1ccc(CNC(=O)C2CCC(=O)N(CCCc3ccccc3)C2)cc1 (stereo unspecified)	PLK1 PBD block 3.4µM, VDR inhibitor inconclusive, JMJD2A Tudor inh inconclusive
COC(=O)CSc1nc2cc(OC)ccc2n1C	G9a block 71µM
CCC1=C(c2ccc(C)cc2)S(=O)(=O)N=C1N1CCC(C(=O)NCCc2cccc(OC)c2)CC1	none (no result: PLK1 PBD block)
Cc1[nH]nc2c1C1(C(=O)N(Cc3ccc(Cl)cc3)c3ccccc31)C(C#N)=C(N)O2 (stereo unspecified)	G9a block 50µM, JMJD2A Tudor inh inconclusive
O=C(NCC(=O)N(CCN1CCOCC1)C(C(=O)NC1CCCC1)c1cccnc1)c1cccs1 (stereo unspecified)	none
COC(=O)C1=C(C)N=c2s/c(=C3\C(=O)Nc4ccccc43)c(=O)n2C1c1ccccc1 (stereo unspecified)	BAZ2B inh 7.9µM, G9a block 7.9µM (no result: PLK1 PBD block, VDR inhibitor, HP1b chromo inh, JMJD2A Tudor inh)
Cc1cc(S(=O)(=O)N2CCC3(CC2)OCCN3S(=O)(=O)c2cccs2)ccc1F	none
C/C(=N\Nc1nncc2ccccc12)c1ccc(C(C)(C)C)cc1	BAZ2B inh 56µM
CC/C(O)=C(/C#N)c1nnc2n1CCCCC2	BAZ2B inh 79.4µM, G9a block inconclusive, JMJD2A Tudor inh 28.2µM
CCOC(=O)c1c(C)[nH]c(C)c1S(=O)(=O)N1CCC(C(=O)N2CCN(c3cc(C)ccc3C)CC2)CC1	JMJD2A Tudor inh inconclusive (no result: PLK1 PBD block)
CCCC(O)(CCC)C(=O)NN1CCCCC1	PLK1 PBD block 18.9µM, VDR inhibitor 79.4µM, JMJD2A Tudor inh inconclusive
CCO/C(C)=C1\C(=O)N(CC)c2ccccc21	G9a block 50µM
O=C(Nc1ccccc1Cl)N1CCN(Cc2ccc3c(c2)OCO3)CC1	none
CCOc1ccc(NC(=S)NNC(=S)Nc2cccc(C(F)(F)F)c2)cc1	PLK1 PBD block inconclusive, BAZ2B inh inconclusive (no result: G9a block)
O=C(CC(Nc1cccc(Cl)c1Cl)C(=O)O)c1ccccc1 (stereo unspecified)	VDR inhibitor inconclusive, G9a block 28µM
COc1ccc(C2=Nn3c(nnc3-c3ccc(OC)c(OC)c3)SC2)c(OC)c1	none (no result: PLK1 PBD block, VDR inhibitor, BAZ2B inh, G9a block, HP1b chromo inh)
CC1CCN(CCC(=O)Nc2nccs2)CC1	none
CC(=O)Nc1ccc(NC(=O)C2(C)CC2(Cl)Cl)cc1 (stereo unspecified)	PLK1 PBD block 21µM, VDR inhibitor 79µM, JMJD2A Tudor inh inconclusive
COc1ccccc1NC(=O)CSc1nnc(Cc2cccn2C)n1CCc1ccccc1	BAZ2B inh 50µM, G9a block inconclusive, JMJD2A Tudor inh inconclusive
O=C(Nc1cc(S(=O)(=O)N2CCOCC2)ccc1O)c1ccc(S(=O)(=O)N2CCCCC2)cc1	none (no result: BAZ2B inh, G9a block)
O=C(NN1C(=O)/C(=C/c2cccc(O)c2)SC1=S)c1ccccc1O	BAZ2B inh 45µM, JMJD2A Tudor inh 45µM
CC(=O)c1sc(NC(=O)c2oc3ccc(F)cc3c2C)nc1C	none
O=S(=O)(c1ccc(C(F)(F)F)cc1)N1CCN(c2nc(-c3cccs3)nc3ccccc23)CC1	none (no result: PLK1 PBD block, BAZ2B inh, G9a block)
CC(C)COc1cccc(C(=O)NC(=S)NCc2cccnc2)c1	G9a block 45µM, JMJD2A Tudor inh inconclusive
O=C(CSc1nnnn1-c1cccc2c1CCCC2)N1CCCC1	PLK1 PBD block 4.74µM, HP1b chromo inh inconclusive
COc1cc(/C=C(\C#N)C(=O)Nc2cccc(C(=O)O)c2)ccc1OCc1ccc(Cl)cc1	BAZ2B inh 44.7µM, JMJD2A Tudor inh inconclusive
COc1ccccc1C(c1nnnn1CCc1ccccc1)N1CCN(c2ccccc2)CC1 (stereo unspecified)	G9a block inconclusive
